Experimental data reported in publication PMC12136788.
Changes are numbered by the printed parent chain. Over roughly 5,800 sequences, “enrichment r” has its median near 0.68; the highest 2% begin near 11. The sample holds the highest values, similar sequences and a random draw of the others, so the mix is not that of the screen.

T1: UNK ZnF1-6 (called full-length) (human, UniProt Q9C0B0 30-357)
T1 sequence: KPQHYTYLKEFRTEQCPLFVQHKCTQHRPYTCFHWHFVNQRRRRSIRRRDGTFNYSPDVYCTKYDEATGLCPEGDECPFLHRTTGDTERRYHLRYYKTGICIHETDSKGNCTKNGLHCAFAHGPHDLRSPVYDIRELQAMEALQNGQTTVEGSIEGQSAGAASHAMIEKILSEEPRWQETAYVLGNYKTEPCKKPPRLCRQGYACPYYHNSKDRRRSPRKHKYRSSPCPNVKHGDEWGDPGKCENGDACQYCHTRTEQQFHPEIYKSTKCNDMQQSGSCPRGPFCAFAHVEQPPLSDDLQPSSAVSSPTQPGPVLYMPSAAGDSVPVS

B1: chr6:105096826:105097152:-|3pUTR|ENSG00000112276|msi1|FALSE|unique (ssRNA)
RNA: GGGAGUUCUACAGUCCGACGAUCACUUGCAACCUAGUUUUAAAAUACAUGAGGAUUUUAUGAAAGCUUUAUACAGACAUUUAUAGGAAACUCAUUCUUUGAUUUUAGGUGCCAUUUAAAUUGAUAACACUUACUUUAUAAAAACAACAGAGGAUUGAGCAUCA
B2: chr10:91630394:91630495:-|CDS|ENSG00000119938|unk|total|mutant (ssRNA)
RNA: GGGAGUUCUACAGUCCGACGAUCCUUGGACCUUAAUGAUAUCUCCUCUGCCUUAAAACACCACGAGGAGAAAAACUUGAUUUCCGAUUUCCCUCAGCCUUCAACCGAUUACUUAAGUUUCCGGAGCCACUUUCAGAAGAACUUCAACAGAGGAUUGAGCAUCA
B3: chr11:20048915:20049016:+|CDS|ENSG00000166833|unk|total|mutant (ssRNA)
RNA: GGGAGUUCUACAGUCCGACGAUCGAGCAGUGGGAGCAGCAGUCCUCUCUACAGCAAGAAUGUGGACCUCAACCAGUCUCCGCCCGCCUCCAGCCCCAGCUCAGCCCACUCGGCCCCUUCCAACAGCCUCACCUGGGGCACCAACAACAGAGGAUUGAGCAUCA
B4: chr1:178479239:178479534:-|three_prime_utr|ENSG00000188585|control|control|control (ssRNA)
RNA: GGGAGUUCUACAGUCCGACGAUCCAGUUUCUGUUUCAUGCAAUCUUCUCUGGAUUUUGAGUAAAUUUUAAUUUUUUAAUCCCUAGUAGAACAAGAUUAGGAAGAACUCGACAUGUGCCAAAAAGCACAGACCUACAACUAACACAACAGAGGAUUGAGCAUCA
B5: chr1:214641902:214642005:+|CDS|ENSG00000117724|unk|total|mutant (ssRNA)
RNA: GGGAGUUCUACAGUCCGACGAUCAGAAAUCAAUGUAAUUUUAAACCUCAGAUGGAUCUUGAAGUUAAAGAAAUUUCUCCCGACCGUUAUAAUGCGCAGUUGGUGCAAUCCGAAGCUAUGCUAAGAAAUAAGGAAUUAAAACUUCAACAGAGGAUUGAGCAUCA
B6: chr20:31664451:31666086:-|three_prime_utr|ENSG00000171552|control|control|control (ssRNA)
RNA: GGGAGUUCUACAGUCCGACGAUCAUGCAGCCCAUGCCCACCUGCCCAUCACAGGGUUGGGCCCAGAUCUGGUCCCUUGCAGCUAGUUUUCUAGAAUUUAUCACACUUCUGUGAGACCCCCACACCUCAGUUCCCUUGGCCUCACAACAGAGGAUUGAGCAUCA
B7: chr10:100209595:100209696:-|CDS|ENSG00000213341|unk|FALSE|unique (ssRNA)
RNA: GGGAGUUCUACAGUCCGACGAUCACUUCUUUCAGAGACAGGAAUUUCUCUGGAUCCUCGGAAACCAGCCUCUCAAUGUGUUCUAGAUGGAGUUGUAAGAAAAUUAAUUAUAAUAUCCCUAGAGUAUGUGAAAUCUAGAGGGAUCAACAGAGGAUUGAGCAUCA
B8: chr5:132541444:132541810:-|three_prime_utr|ENSG00000113525|control|control|control (ssRNA)
RNA: GGGAGUUCUACAGUCCGACGAUCAAAUUGAUAUACUUUUUUCUUAUUUAACUUAACAUUCUGUAAAAUGUCUGUUAACUUAAUAGUAUUUAUGAAAUGGUUAAGAAUUUGGUAAAUUAGUAUUUAUUUAAUGUUAUGUUGUGUCAACAGAGGAUUGAGCAUCA
B9: chr1:56708525:56708626:+|3pUTR|ENSG00000162409|unk|FALSE|unique (ssRNA)
RNA: GGGAGUUCUACAGUCCGACGAUCACCUUUCUCAAAUUCUUUUUGCCUCUAUUUAUUUUUGCAUUUCACCAACAGUGAUAAAAUAGUUAAAUGAAACAAAGCAAAGUAUCAACAGUCCCUUAAAUGAGAAUCCUUAUCUUUGAUCAACAGAGGAUUGAGCAUCA
B10: chr8:116643852:116643953:-|3pUTR|ENSG00000147677|unk|total|mutant (ssRNA)
RNA: GGGAGUUCUACAGUCCGACGAUCUGUUGUGAAUGAGGAAUCCGGAAUCCGGAGAAUGGCCGUACAUUGGGAAAAACAUAUUUCCGUAAUUUUUAUAUUUUAAAGAUAAUCACAGAUUUUGCUGUUUGUGCAUCACCAAAAUCACAACAGAGGAUUGAGCAUCA
B11: chr16:11872726:11872856:-|3pUTR|ENSG00000103342|msi1_unk|FALSE|overlapping (ssRNA)
RNA: GGGAGUUCUACAGUCCGACGAUCACAUAAUUGCCUACAAUAAUGAAAACCUACAGGAAUUUUUUUAUUUUUCAUUUUCCCCUUAGGCAUAUUUAGUAUUUUUCCCCCAGGCAGAUCAUUCUGAGUGUGCGAGUGUGUGUGCACCAACAGAGGAUUGAGCAUCA
B12: chr9:83661418:83661519:-|3pUTR|ENSG00000135018|msi1|FALSE|unique (ssRNA)
RNA: GGGAGUUCUACAGUCCGACGAUCUAUAGUUGGGUGACCAGAUUUUGUCCUGCAUCUGUCCAGUUUAUUUGCUUUUUAAACAUUAGCCUAUGGUAGUAAUUUAUGUAGAAUAAAAGCAUUAAAAAGAAGCAAAUCAUUUGCACUCAACAGAGGAUUGAGCAUCA
B13: chr6:98868534:98874277:-|three_prime_utr|ENSG00000112234|control|control|control (ssRNA)
RNA: GGGAGUUCUACAGUCCGACGAUCAUUAAAAUUAAUGUGCUUUGUUGGGGUUUAAUUUUGGGAUUGGUUUUGGGUUUUGUUUUUAGUUGUUUUAAUGGUAAGAAUUAAGACAUUUGUAGAUUUUAAAGAAAAAUAUGAAAUUGUCAACAGAGGAUUGAGCAUCA
B14: chr12:81257974:81259660:-|three_prime_utr|ENSG00000139220|control|control|control (ssRNA)
RNA: GGGAGUUCUACAGUCCGACGAUCAUGACUUAUUAAAAGCUGAAAAAUGUGAUUUUUGGGGGGAGUCAGAUAUUACAUUUGAUUAGUUUACUACAAAUUGUAAUAAAAUGCUUAAGUCAUUUGAAUAAUAAACAUCAUCUACAUCAACAGAGGAUUGAGCAUCA
B15: chr8:116643852:116643953:-|3pUTR|ENSG00000147677|unk|FALSE|unique (ssRNA)
RNA: B10 RNA with C41U, C42A, C48U, C49A, C59U, C60A, C83U, C84A
B16: chr8:80637648:80637749:-|3pUTR|ENSG00000164684|unk|FALSE|unique (ssRNA)
RNA: GGGAGUUCUACAGUCCGACGAUCUGCGCUUAGCUGCAAAGUGCCUGUCAGCAGCUCCAGGCACCAACAAGGUGCCCUUUUAUUAGACAAUUCCUGCCCGAACAUAACCAUAUUGCAGAUGAAAAUUUUCAAUAGAGAAUGACACAACAGAGGAUUGAGCAUCA

target: T1, UNK ZnF1-6 (called full-length); assay: nsRBNS (natural sequence RNA bind-n-seq); RBNS binding buffer (assumed for nsRBNS): 25 mM Tris pH 7.5, 150 mM KCl, 3 mM MgCl2, 0.01% Triton X-100, 500 ug/ml BSA, 20 U/ml SUPERase-In, 4 C; UNK is unkempt and MSI1 is Musashi-1; names of the RNAs are library labels; protein concentration not given here; high values mean tight binding

Row | Binder | binding signal [enrichment R]
1 | B1 | 1.57
2 | B2 | 0.273
3 | B3 | 0.913
4 | B4 | 0.449
5 | B5 | 0.401
6 | B6 | 1.85
7 | B7 | 0.651
8 | B8 | 7.43
9 | B9 | 0.947
10 | B10 | 0.568
11 | B11 | 11.3
12 | B12 | 7.97
13 | B13 | 12.9
14 | B14 | 0.956
15 | B15 | 22.5
16 | B16 | 0.967
